# Legend:
# Format in all cases: functional
# [1] = biological target: Solute carrier family 2, facilitated glucose transporter member 1 (Homo sapiens) (UniProt P11166); assay: ST_JUDE_LEISH: Cytotoxicity at 2uM final concentration against transgenic Leishmania Mexicana promastigotes LmGLUT1 that are glucose transport deficient and complemented with the human glucose transporter GLUT1. Activity is measured by DNA content using SYBR green in vitro
# [2] = biological target: Hexose transporter 1 (Plasmodium falciparum) (UniProt O97467); assay: ST_JUDE_LEISH: Cytotoxicity at 2uM final concentration against transgenic Leishmania Mexicana promastigotes LmPfHT that are glucose transport deficient and complemented with the Plasmodium falciparum hexose transporter. Activity is measured by DNA content using SYBR green in vitro
# [3] = biological target: Glucose transporter (Leishmania mexicana) (UniProt O61059); assay: ST_JUDE_LEISH: Cytotoxicity at 2uM final concentration against transgenic Leishmania Mexicana promastigotes LmGT2 that are glucose transport deficient and complemented with the L. Mexicana glucose transporter 2. Activity is measured by DNA content using SYBR green in vitro
# Sequence of Solute carrier family 2, facilitated glucose transporter member 1 (Homo sapiens) (P11166 whole entry): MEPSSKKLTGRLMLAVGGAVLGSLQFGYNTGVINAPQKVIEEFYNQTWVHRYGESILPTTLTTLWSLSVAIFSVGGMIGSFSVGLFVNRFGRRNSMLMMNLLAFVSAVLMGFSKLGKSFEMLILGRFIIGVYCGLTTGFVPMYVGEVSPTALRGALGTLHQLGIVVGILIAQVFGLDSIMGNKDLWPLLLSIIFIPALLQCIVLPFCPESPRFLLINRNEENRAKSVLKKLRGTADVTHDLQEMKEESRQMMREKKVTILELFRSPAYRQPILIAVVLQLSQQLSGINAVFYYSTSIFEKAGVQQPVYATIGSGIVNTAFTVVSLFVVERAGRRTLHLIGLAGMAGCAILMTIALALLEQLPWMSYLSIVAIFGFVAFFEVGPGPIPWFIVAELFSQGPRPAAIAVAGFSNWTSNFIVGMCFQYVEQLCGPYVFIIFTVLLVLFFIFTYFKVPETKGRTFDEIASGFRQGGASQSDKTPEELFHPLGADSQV
SMILES,inhibition [1],inhibition [2],inhibition [3]
N=C(N)c1nc2ccccc2s1,1.87%,1.89%,2.04%
CC(CN(C)C)C(=O)Nc1cccc(-c2cccc(-c3nc4ccccc4[nH]3)c2)c1 (stereo not given),-0.1%,-0.62%,3.87%
Cc1cc(C(=O)Nc2ccc3c(c2)CCN3C2CCN(Cc3ccc4nsnc4c3)C2)no1 (stereo not given),3.24%,2.32%,5.35%
COc1ccc2nccc([C@@H](O)CN3CCC(NCc4ccc5c(c4)NC(=O)CO5)CC3)c2c1,1.26%,1.94%,1.91%
CN=C(Nc1c(Cl)cccc1Cl)N(C)C,2.85%,4.13%,4.17%
CN(C)CCOc1ccc2c(c1)CN(C)CC2c1ccccc1 (stereo not given),1.17%,0.33%,0.03%
CCn1ccc2c(N3CCCS3(=O)=O)cc(C(=O)N[C@@H](Cc3ccccc3)[C@H](O)CNC(C)(C)CCCC(C)C)cc21,7.39%,7.48%,2.41%
CCNC(=O)c1ccc(-n2nc(C)cc2-c2ccccc2)cc1,2.66%,3.31%,-0.67%
Clc1ccc(C2CCN(CCCOc3ccc4c(c3)CCNCC4)CC2)cc1,56.8%,40.9%,75.7%
CCCCCCCN(Cc1ccc(OC(C)(C)C(=O)OCC)cc1)C(=O)Nc1ccc(Cl)cc1OCC,3.65%,0.95%,3.11%
c1ccc(-c2ccc3c(Nc4ccc5[nH]ncc5c4)ccnc3c2)nc1,4.92%,4.75%,5.04%
Nc1nc(N)c2c(Sc3ccc(F)cc3)cccc2n1,6.11%,6.64%,7.67%
CN1N=C2c3ccccc3CCC2C1c1ccc(C#N)cc1 (stereo not given),12.4%,9.98%,7.86%
Cc1cccc(C)c1CNc1ccnc2cc(C#N)ccc12,3.83%,3.15%,2.98%
CC(C)COc1ccc(Cl)cc1Cc1ccc(-c2nc3ccc(C(F)(F)F)cc3[nH]2)o1,0.04%,0.46%,2.13%
CN(C)CCN(Cc1ccc(-c2ccc(CNCCc3ccccc3)cc2)nc1)C(=O)CCC1CCCC1,3.68%,6.87%,6.39%
CCOC(=O)C(C(C)=O)C(c1ccccc1)C(C(C)=O)C(=O)OCC (stereo not given),3.08%,4.69%,0.94%
CCCNC[C@@H](O)[C@H](Cc1ccccc1)NC(=O)c1cc(NCC)cc(N2CCCCS2(=O)=O)c1,1.97%,2.32%,2.85%

SMILES,inhibition [1],inhibition [2],inhibition [3]
COc1ccc2nccc([C@@H](O)CN3CCC(NCc4cc5ccccn5n4)CC3)c2c1,4.35%,4.49%,4.75%
Cc1cc(C)c(O)c(-c2cc(C(=O)Nc3ccc(S(=O)(=O)N4CC(C)OC(C)C4)cc3)[nH]n2)c1 (stereo not given),3.1%,1.95%,0.01%
CCn1c(-c2nonc2N)nc2c(C#CC(C)(C)O)ncc(OCCNCCc3ccc(OC)cc3)c21,5.15%,9.69%,2.23%
Nc1cccc(CNCc2ccc(-c3cccc(-c4nc5cc(F)ccc5[nH]4)c3)cc2)c1,-0.29%,-1.11%,-1.93%
CCC(C(=O)Nc1ccccc1)n1nc(-c2ccc(C)c(S(=O)(=O)N3CCCCC3)c2)ccc1=O (stereo not given),3.12%,4.1%,4.74%
CCN(CC)CCCC(C)Nc1ccnc2cc(Cl)ccc12 (stereo not given),1.44%,1.5%,1.51%
CN(Cc1cccc(F)c1)C1CCN(c2cc(NC(=O)c3cccc(F)c3)ccn2)CC1,3.06%,3.18%,2.7%
COc1ccc(Nc2nccc(NCC(O)c3ccc(C(F)(F)F)cc3)n2)cc1 (stereo not given),2.9%,5.27%,2.61%
c1ccc2[nH]c(-c3ccc(-c4ccc(CN5CCN(c6ccncc6)CC5)cc4)s3)nc2c1,6.21%,6.05%,1.74%
CN(C)c1ccc(CN2CCC(CNC(=O)c3cc(-c4cccc(F)c4)cs3)C2)cc1 (stereo not given),-1.95%,-1.31%,-9.42%
CCN(CCCN1CCCCC1)c1cc(C)nc(Nc2cc(Cl)ccc2C)n1,1.18%,1.77%,1.67%
Nc1nc(N)c2c(ccc3c2ccn3Cc2ccc(-c3ccccc3)cc2)n1,113%,113%,113%
Cc1cccc2nc(-c3ccc(-c4cccc(CN5CCN(c6ccncc6)CC5)c4)cc3)[nH]c12,25.2%,25.8%,8.81%
CCCCc1cc(NCC)nc(Nc2cccc(OC)c2)n1,38.6%,27%,19.1%
COc1ccc(OC)c(C=NNc2nc3ccccc3[nH]2)c1,5.98%,5.18%,3.34%
O=[N+]([O-])c1ccccc1C=NN=c1cc[nH]c2ccccc12,-2.55%,1.68%,-0.01%
Cc1ccc(-c2ccc(NC(=O)N3CCc4cc(Br)c(N5CCN(C)CC5)cc43)cc2)cn1,2.03%,1.29%,2.24%

# Reference: ChEMBL document CHEMBL3433997, “St. Jude Leishmania screening dataset” (2016)
